Source: the supplement of paper PMC10849652
The full data set covers some 8,800 targets. This sample favours those with a hit. About 0.5% of all pairs of compound and target were hits.

Legend:
Experiment in all cases: log2 fold change, soluble protein after heating vs DMSO (PISA); higher = thermal stabilisation; K562 lysate, 10 uM; active = over 0.2 and 3.5 SD of the protein, either way, in both replicates (recomputed)
erlotinib = compound: C#Cc1cccc(Nc2ncnc3cc(OCCOC)c(OCCOC)cc23)c1 [erlotinib]
Procedure, shortened: (§1)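 Dounce homogenisation of K562 pellets in PBS pH 7.4 with 1 mM MgCl2 produced a crude extract, used at 1 mg/mL protein. Exposure to 10 μM compound lasted 30 min, and aliquots were then heated for 3 min across 48°C-58°C, pooled and brought to 0.5% NP-40 at 4°C. The supernatant after 21,000xg for 90 min was quantified by TMTpro 16plex LC-MS/MS with channel sums equalised. Duplicate values are given as log-two fold change in thermal stability relative to solvent controls.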

[1] = compound: C1=CC(=CC=C1C2=NC3=C(N2)C=C(C=C3)C(=O)N)OC4=CC=C(C=C4)Cl
Procedure, shortened: as §1

[2] = compound: C1=CC2=NC=CN=C2C=C1/C=C/3\C(=O)NC(=O)S3
Procedure, shortened: as §1

[3] = compound: C1=CC=C(C=C1)C2=NC(=C(N2)C3=CC=NC=C3)C4=CC(=C(C=C4)Cl)O
Procedure, shortened: as §1

IRAK-1-4 Inhibitor I = compound: C1COCCN1CCN2C3=CC=CC=C3N=C2NC(=O)C4=CC(=CC=C4)[N+](=O)[O-] [IRAK-1-4 Inhibitor I]
Procedure, shortened: as §1

ibrutinib = compound: C=CC(=O)N1CCC[C@@H](n2nc(-c3ccc(Oc4ccccc4)cc3)c3c(N)ncnc32)C1 [ibrutinib]
Procedure, shortened: as §1

[4] = compound: CC(=O)c1cnc2ccc(-c3cc(Cl)c(O)c(Cl)c3)nc2c1N[C@H]1CC[C@H](CN(C)C)CC1
Procedure, shortened: as §1

ralimetinib = compound: CC(C)(C)Cn1c(N)nc2ccc(-c3[nH]c(C(C)(C)C)nc3-c3ccc(F)cc3)nc21 [ralimetinib]
Procedure, shortened: as §1

[5] = compound: CC(C)(O)CC(=O)NCCn1ccc2ncnc(Nc3ccc(Oc4cccc(C(F)(F)F)c4)c(Cl)c3)c21
Procedure, shortened: as §1

[6] = compound: CC(C)C1=C2N=C(C=C(N2N=C1)NCC3=CC=CC=C3)NCCCCCCN
Procedure, shortened: as §1

[7] = compound: CC1=C(C(CC(=O)N1)C2=CC=C(C=C2)C(F)(F)F)C(=O)NC3=C(C=C4C(=C3)C=NN4)F
Procedure, shortened: as §1

[8] = compound: CC1=C(C2=C(C=C1)C(=O)C3=CC=CC=C3N2CCCN)C
Procedure, shortened: as §1

[9] = compound: CC1=C(C=C(C=C1)NC(=O)C2=CC(=CC=C2)C(C)(C)C#N)NC3=CC4=C(C=C3)N=CN(C4=O)C
Procedure, shortened: as §1

[10] = compound: CC1=C(C=C(C=C1)NC(=O)C2=CC(=CC=C2)N(C)C)NC(=O)C3=CC=C(C=C3)O
Procedure, shortened: as §1

[11] = compound: CC1=CC=C(C=C1)SC2=C3C=C(SC3=CN=C2)C(=O)N
Procedure, shortened: as §1

[12] = compound: C1CCN(C1)C(=O)NC2=CC=CC(=C2)NC3=NC=C(C(=N3)NCCC4=CN=CN4)Br
Procedure, shortened: as §1

[13] = compound: C1CN(CCC1(CC2=CC=C(C=C2)Cl)N)C3=NC=NC4=C3C=CN4
Procedure, shortened: as §1

[14] = compound: C/C(=N\NC(=O)C1=CC(=CC=C1)S(=O)(=O)N2CCOCC2)/C3=C(C=CC(=C3)Cl)O
Procedure, shortened: as §1

[15] = compound: C1=CC2=C(C=CC(=C2)/C=C\3/C(=O)NC(=NCC4=CC=CS4)S3)N=C1
Procedure, shortened: as §1

[16] = compound: C1=CC=C2C(=C1)C3=NNC4=CC=CC(=C43)C2=O
Procedure, shortened: as §1

Measured: log2 fold change

CDK11A (UniProt Q9UQ88)
active: [4] 0.414
inactive: erlotinib 0.053 | [1] -0.128 | [2] -0.037 | [3] 0.027 | IRAK-1-4 Inhibitor I -0.009 | ibrutinib 0.022 | ralimetinib 0.003 | [5] 0.056 | [6] -0.036 | [7] -0.03 | [8] -0.022 | [9] 0.002 | [10] 0.025 | [11] -0.014

C6orf120 (UniProt Q7Z4R8)
inactive: erlotinib 0.043 | [1] -0.014 | [2] 0.008 | ibrutinib 0.013 | [4] -0.017 | [6] -0.003 | [8] 0.015 | [11] 0.126

C3AR1 (UniProt Q16581)
UniProt Q16581, sequence (Q16581 whole entry, looked up): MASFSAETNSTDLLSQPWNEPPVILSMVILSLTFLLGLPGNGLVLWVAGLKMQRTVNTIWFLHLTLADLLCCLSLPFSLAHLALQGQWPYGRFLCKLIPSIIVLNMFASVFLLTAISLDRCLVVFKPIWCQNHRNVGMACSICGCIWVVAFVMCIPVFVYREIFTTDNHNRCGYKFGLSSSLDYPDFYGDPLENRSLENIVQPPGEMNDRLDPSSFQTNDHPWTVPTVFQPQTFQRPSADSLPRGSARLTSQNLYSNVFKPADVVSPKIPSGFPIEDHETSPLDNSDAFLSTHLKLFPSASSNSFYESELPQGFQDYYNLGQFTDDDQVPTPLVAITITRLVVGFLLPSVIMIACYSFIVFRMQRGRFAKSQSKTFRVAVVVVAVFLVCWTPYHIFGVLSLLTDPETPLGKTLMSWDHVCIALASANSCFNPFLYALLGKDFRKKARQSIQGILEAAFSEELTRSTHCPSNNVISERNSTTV
inactive: [2] 0.145 | ibrutinib 0.018 | [7] 0.001 | [9] -0.074

CHD4, A0A2R8Y521
inactive: [3] 0.259 | [12] -0.033 | [13] 0.261 | IRAK-1-4 Inhibitor I 0.178 | [4] -0.049 | ralimetinib -0.175 | [5] -0.011 | [7] -0.19 | [8] 0.191 | [10] 0.228 | [11] 0.314

BNIP3 (UniProt Q12983)
inactive: erlotinib -0.008 | [1] 0.036 | [2] -0.013 | [3] 0.028 | [12] 0.031 | [13] 0.02 | IRAK-1-4 Inhibitor I 0.057 | ibrutinib 0.04 | [4] 0.048 | ralimetinib 0.032 | [5] 0.01 | [6] -0.002 | [7] -0.068 | [8] -0.002 | [9] 0.045 | [10] -0.047 | [11] 0.003

CDC14A isoform 2 (UniProt Q9UNH5)
UniProt Q9UNH5, sequence (Q9UNH5 whole entry, looked up): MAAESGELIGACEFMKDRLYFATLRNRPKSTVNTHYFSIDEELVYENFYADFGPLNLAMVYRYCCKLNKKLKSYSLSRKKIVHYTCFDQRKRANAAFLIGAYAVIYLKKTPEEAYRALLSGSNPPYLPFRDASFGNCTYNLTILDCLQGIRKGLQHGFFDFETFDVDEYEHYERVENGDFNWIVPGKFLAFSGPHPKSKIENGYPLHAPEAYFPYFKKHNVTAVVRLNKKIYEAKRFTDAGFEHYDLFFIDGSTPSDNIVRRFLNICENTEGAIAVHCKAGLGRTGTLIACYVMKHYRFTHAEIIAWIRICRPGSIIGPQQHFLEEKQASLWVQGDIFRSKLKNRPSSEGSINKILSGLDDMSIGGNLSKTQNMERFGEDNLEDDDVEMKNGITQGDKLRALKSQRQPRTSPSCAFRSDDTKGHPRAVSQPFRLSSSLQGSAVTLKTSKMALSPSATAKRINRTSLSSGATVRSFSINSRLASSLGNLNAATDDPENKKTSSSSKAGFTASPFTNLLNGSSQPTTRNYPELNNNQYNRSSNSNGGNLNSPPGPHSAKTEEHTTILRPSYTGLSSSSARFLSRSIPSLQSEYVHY
inactive: [3] 0.082 | IRAK-1-4 Inhibitor I -0.102 | [4] 0.107 | ralimetinib -0.336 | [5] -0.135 | [7] -0.04 | [9] 0.145 | [10] 0.219 | [11] 0.006

CCND3 (UniProt P30281)
inactive: erlotinib -0.034 | [1] 0.064 | [2] -0.03 | [3] 0.106 | [12] -0.228 | [13] 0.116 | IRAK-1-4 Inhibitor I 0.033 | ibrutinib 0.122 | ralimetinib 0.039 | [5] 0 | [6] 0.032 | [7] -0.104 | [8] -0.063 | [9] -0.021 | [10] -0.067

CASC1 (UniProt Q6TDU7)
UniProt Q6TDU7, sequence (Q6TDU7 whole entry, looked up): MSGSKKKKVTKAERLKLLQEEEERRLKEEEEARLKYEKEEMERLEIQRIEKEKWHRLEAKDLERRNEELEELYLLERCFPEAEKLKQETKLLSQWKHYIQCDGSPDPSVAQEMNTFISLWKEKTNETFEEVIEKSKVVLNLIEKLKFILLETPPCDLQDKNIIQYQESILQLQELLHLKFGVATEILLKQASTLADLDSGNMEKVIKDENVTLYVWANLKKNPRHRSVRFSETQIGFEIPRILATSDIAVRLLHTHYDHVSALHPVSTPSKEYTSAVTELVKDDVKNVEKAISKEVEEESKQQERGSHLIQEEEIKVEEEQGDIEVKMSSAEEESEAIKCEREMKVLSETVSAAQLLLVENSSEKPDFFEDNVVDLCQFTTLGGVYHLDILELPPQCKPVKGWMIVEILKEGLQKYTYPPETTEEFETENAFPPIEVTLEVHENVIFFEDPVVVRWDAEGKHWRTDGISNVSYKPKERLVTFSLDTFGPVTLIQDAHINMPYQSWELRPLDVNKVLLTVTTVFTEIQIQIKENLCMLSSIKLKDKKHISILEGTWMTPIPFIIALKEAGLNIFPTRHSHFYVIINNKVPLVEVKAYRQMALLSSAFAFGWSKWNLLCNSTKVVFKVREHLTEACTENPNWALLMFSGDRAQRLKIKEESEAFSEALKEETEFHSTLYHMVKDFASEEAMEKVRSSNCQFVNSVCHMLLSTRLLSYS
active: [2] 1.74
inactive: [3] -0.03 | IRAK-1-4 Inhibitor I 0.179 | ibrutinib 0.24 | ralimetinib 0.078 | [5] -0.093 | [10] 0.097

ATE1 (UniProt O95260)
UniProt O95260, sequence (O95260 whole entry, looked up): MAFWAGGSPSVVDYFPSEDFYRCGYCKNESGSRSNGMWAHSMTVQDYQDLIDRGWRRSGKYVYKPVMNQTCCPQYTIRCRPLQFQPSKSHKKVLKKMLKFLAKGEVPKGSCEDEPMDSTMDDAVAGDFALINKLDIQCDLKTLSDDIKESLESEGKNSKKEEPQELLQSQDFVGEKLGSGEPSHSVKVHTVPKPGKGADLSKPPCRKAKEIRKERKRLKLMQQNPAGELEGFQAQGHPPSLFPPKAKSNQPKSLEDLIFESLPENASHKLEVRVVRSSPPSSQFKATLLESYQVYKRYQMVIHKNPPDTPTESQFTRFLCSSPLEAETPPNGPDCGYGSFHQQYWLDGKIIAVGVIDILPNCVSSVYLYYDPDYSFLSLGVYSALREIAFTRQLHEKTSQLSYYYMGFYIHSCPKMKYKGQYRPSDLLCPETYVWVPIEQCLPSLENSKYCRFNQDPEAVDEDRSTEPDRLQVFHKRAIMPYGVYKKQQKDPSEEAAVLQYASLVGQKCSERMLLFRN
inactive: [2] 0.005 | ibrutinib 0.081 | [4] -0.025 | [9] -0.101 | [11] -0.022

BAHCC1 (UniProt Q9P281)
inactive: erlotinib -0.047 | [14] 0.026 | [1] 0.076 | [15] -0.126 | [16] -0.009 | [12] -0.101 | [13] -0.11 | [4] -0.045 | [6] -0.018 | [7] -0.114 | [8] -0.008 | [9] 0.013 | [11] 0.074

CENPV (UniProt Q7Z7K6)
inactive: [14] -0.033 | [15] 0.013 | [2] -0.093 | [3] -0.193 | [16] 0.015 | [12] -0.037 | [13] 0.012 | IRAK-1-4 Inhibitor I 0.013 | ibrutinib 0.036 | ralimetinib 0.352 | [5] -0.235 | [7] 0.182 | [9] 0.121 | [10] -0.13

ATPSCKMT (UniProt Q6P4H8)
UniProt Q6P4H8, sequence (Q6P4H8 whole entry, looked up): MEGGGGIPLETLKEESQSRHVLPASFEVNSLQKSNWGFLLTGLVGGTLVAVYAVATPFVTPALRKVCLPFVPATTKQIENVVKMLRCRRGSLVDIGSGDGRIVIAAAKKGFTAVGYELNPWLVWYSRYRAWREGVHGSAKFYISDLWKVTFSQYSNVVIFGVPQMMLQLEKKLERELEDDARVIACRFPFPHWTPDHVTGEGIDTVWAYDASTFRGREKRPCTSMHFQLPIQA
inactive: [2] 0 | [3] 0.075 | [12] -0.074 | [13] -0.006 | IRAK-1-4 Inhibitor I -0.046 | ibrutinib -0.042 | ralimetinib -0.15 | [5] 0.088 | [8] 0.019 | [9] -0.015 | [10] -0.001

CHCHD7 isoform 4 (UniProt Q9BUK0)
UniProt Q9BUK0, sequence (Q9BUK0 whole entry, looked up): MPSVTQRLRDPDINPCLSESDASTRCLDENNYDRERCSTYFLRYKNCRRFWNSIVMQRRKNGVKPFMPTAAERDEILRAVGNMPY
inactive: [14] -0.158 | [15] 0.048 | [2] 0.014 | [3] 0.046 | [16] -0.012 | [12] 0.006 | [13] 0.072 | IRAK-1-4 Inhibitor I -0.025 | ibrutinib -0.109 | [4] 0.008 | ralimetinib -0.038 | [5] -0.014 | [7] 0.116 | [8] 0.002 | [9] -0.025 | [10] 0.024 | [11] -0.061

BRD2 isoform 2 (UniProt P25440)
UniProt P25440, sequence (P25440 whole entry, looked up): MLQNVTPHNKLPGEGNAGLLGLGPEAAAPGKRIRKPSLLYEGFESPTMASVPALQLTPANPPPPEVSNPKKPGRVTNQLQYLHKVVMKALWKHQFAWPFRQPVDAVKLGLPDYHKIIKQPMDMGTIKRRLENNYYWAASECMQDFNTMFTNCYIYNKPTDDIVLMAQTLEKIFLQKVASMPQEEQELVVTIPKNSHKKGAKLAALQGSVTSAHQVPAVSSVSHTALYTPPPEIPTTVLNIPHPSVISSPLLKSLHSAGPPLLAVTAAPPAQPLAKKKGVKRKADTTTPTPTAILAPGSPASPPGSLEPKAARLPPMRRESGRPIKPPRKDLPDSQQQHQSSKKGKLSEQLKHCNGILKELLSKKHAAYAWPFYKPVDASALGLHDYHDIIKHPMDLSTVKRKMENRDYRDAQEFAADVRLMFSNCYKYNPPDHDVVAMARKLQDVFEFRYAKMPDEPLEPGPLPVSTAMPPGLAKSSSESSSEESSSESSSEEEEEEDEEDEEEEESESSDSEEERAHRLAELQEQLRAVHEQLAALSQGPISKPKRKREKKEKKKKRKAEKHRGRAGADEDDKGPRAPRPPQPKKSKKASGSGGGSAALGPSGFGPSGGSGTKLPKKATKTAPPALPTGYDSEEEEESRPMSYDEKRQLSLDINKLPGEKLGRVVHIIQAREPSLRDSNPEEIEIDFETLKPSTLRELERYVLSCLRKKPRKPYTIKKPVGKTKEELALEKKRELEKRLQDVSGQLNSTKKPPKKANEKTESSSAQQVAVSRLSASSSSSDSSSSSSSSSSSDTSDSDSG
inactive: erlotinib -0.039 | [1] 0.02 | [15] 0.036 | [2] 0 | [3] 0.109 | [16] -0.014 | [12] -0.134 | [13] -0.114 | IRAK-1-4 Inhibitor I 0.003 | ibrutinib 0.074 | [4] -0.041 | ralimetinib -0.056 | [5] 0.021 | [6] 0.26 | [7] -0.025 | [8] 0.008 | [9] 0.056 | [10] 0.049 | [11] 0.105

CARHSP1 (UniProt H3BNU9)
inactive: [2] -0.215 | ibrutinib 0.147 | [4] -0.005 | [7] -0.107 | [11] 0.107

CCDC130 (UniProt P13994)
UniProt P13994, sequence (P13994 whole entry, looked up): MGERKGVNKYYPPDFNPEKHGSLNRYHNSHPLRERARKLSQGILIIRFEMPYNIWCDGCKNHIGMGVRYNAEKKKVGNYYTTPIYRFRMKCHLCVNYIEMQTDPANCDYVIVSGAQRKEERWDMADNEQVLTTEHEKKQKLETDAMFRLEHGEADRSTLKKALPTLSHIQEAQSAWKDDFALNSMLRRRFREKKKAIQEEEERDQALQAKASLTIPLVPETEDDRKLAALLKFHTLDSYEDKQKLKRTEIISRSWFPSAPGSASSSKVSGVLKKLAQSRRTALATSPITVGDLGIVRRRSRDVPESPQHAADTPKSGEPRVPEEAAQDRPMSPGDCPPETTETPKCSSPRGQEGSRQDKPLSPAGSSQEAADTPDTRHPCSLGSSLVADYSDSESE
inactive: erlotinib -0.045 | [1] 0.28 | [2] 0.032 | [3] -0.224 | [12] -0.152 | [13] -0.016 | IRAK-1-4 Inhibitor I 0.025 | ibrutinib -0.232 | ralimetinib 0.181 | [5] 0.077 | [6] -0.112 | [9] 0.252 | [10] 0.072

CDK2 (UniProt P24941)
inactive: erlotinib -0.026 | [14] -0.152 | [1] 0.051 | [2] -0.003 | [3] 0.008 | [16] 0.237 | [12] 0.135 | [13] 0.004 | IRAK-1-4 Inhibitor I 0.014 | ibrutinib -0.031 | ralimetinib -0.038 | [5] 0.006 | [6] -0.036 | [7] -0.026 | [8] -0.016 | [9] -0.017 | [10] -0.003 | [11] -0.015
active: [4] 0.362

C15orf39 (UniProt Q6ZRI6)
UniProt Q6ZRI6, sequence (Q6ZRI6 whole entry, looked up): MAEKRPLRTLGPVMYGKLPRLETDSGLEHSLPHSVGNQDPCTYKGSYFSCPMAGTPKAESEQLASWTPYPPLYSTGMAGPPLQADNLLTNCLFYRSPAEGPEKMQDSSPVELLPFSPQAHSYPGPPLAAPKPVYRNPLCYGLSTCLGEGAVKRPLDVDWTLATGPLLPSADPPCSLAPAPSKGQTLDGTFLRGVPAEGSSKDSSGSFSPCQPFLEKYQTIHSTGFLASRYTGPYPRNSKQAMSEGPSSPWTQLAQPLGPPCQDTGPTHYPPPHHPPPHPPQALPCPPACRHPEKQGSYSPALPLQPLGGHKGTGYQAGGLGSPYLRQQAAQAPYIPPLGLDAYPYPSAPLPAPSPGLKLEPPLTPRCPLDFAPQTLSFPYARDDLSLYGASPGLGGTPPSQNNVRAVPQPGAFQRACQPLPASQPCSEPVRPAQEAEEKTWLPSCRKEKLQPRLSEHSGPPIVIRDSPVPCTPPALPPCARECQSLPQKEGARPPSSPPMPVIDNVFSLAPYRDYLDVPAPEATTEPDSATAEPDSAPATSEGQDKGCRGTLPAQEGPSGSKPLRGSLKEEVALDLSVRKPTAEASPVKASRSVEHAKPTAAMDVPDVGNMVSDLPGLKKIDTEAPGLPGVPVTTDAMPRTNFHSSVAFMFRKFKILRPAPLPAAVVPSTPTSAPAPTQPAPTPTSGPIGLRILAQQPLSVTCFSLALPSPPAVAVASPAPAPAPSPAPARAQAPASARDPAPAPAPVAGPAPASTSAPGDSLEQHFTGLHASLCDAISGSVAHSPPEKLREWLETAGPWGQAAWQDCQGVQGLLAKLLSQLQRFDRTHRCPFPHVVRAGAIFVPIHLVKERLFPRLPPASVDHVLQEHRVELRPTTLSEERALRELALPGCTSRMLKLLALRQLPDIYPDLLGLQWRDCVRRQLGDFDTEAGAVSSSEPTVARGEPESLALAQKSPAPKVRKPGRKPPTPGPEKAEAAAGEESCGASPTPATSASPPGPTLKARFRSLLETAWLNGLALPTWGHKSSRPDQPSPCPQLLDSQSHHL
inactive: erlotinib -0.029 | [1] 0.026 | [2] -0.031 | [3] 0.052 | [12] 0.019 | [13] -0.009 | IRAK-1-4 Inhibitor I 0.034 | ibrutinib -0.141 | ralimetinib -0.005 | [5] -0.029 | [6] -0.06 | [7] 0.104 | [8] 0.039 | [9] -0.03 | [10] 0.019

BMT2 (UniProt Q1RMZ1)
inactive: [7] 0.586

C9orf72 (UniProt Q96LT7)
inactive: erlotinib -0.043 | [1] 0.056 | [2] -0.01 | [3] -0.041 | [12] 0.056 | [13] -0.068 | IRAK-1-4 Inhibitor I -0.042 | ibrutinib -0.079 | [4] -0.004 | ralimetinib -0.011 | [5] -0.021 | [6] 0.025 | [7] -0.066 | [8] 0.014 | [9] -0.003 | [10] -0.023 | [11] 0.038
